This is an account of results in PubChem BioAssay (NCI).

What all share (test): NCI-60 one-dose screen, 48 h (100 = growth as untreated, 0 = no growth, -100 = all killed)
What all share (details): 10 µM unless noted

Experiment [1] deals with DU-145 prostate.
In experiment [2] the test system is MALME-3M melanoma.
Experiment [3] relates to MDA-MB-231 breast.
For experiment [4], the system named is RXF 393 renal.
The subject of experiment [5] is SF-268 CNS.
Experiment [6] relates to SF-295 CNS.
The subject of experiment [7] is SF-539 CNS.
The subject of experiment [8] is UACC-257 melanoma.
Experiment [9] relates to M14 melanoma.

The panel holds about 83,000 compounds, 20% with a hit somewhere; the sample as a whole holds those more often.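 Percent growth is the endpoint: 0 to 100 indicates growth inhibition (40 means 60% inhibition), 0 means no net growth, and negative values indicate cell death.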 Values without a mark were called inactive. Calls of active or inactive are those of the source. Rule for the calls: active = growth percent below 10; inactive = the rest.

With `COc1ccc(CN2c3ccccc3Sc3ccccc32)cc1O`, the growth in experiment [1] is 17.9%; in experiment [2] it was 71.9%; in experiment [3], 41.2%; in [4], -9.86% (active); in experiment [5] it was 45.6%; in [6], 4.23% (active). In addition, the results for the growth in experiment [7], in experiment [8] and in experiment [9] were -11% (active), 52.5% and 14.4%, respectively.
Take `Cc1cc2c3ccccc3ccc2[n+]2ccccc12`: the growth in [1] was 86.9%; in [2] it was -5.59% (active); in experiment [3], 81.6%; in [5] it was -24.6% (active); in experiment [6], 22.6%; in [7] it was 42.5%. The growth in experiment [9] was 68.2%.
`FC(F)(F)Oc1ccc2nc3nc4ccc[nH]c4cc3c2c1`: the growth in experiment [1] is 87.7%; in experiment [2] it was 93%; in experiment [3], 74.2%; in experiment [4], 76.7%; in [5], 82.3%; in experiment [6] it was 98.2%. The growth is 84.8% in [7], 103% in experiment [8] and 96.2% in experiment [9].
Regarding `Oc1ccc(N=Cc2ccccc2O)cc1`, the growth in [1] is 103%; in experiment [2] it was 73.6%; in experiment [3], 99.7%; in [5], 93.4%; in [6] it was 107%; in [7], 79.9%. In addition, the growth in [9] is 94.2%.
For `Cc1ccc(C(SCC(N)C(=O)O)(c2ccccc2)c2ccc(C)cc2)cc1` (centres undefined), the growth in experiment [1] was -43.8% (active); in [2] it was 19.8%; in experiment [3], -12.7% (active); in experiment [5], 20.5%; in experiment [6], 14.7%; in experiment [7], -5.21% (active). The growth in [9] was -34.4% (active).
For `COc1cc(-c2nn(-c3ccc(C)cc3)cc2C(=O)O)ccc1O`, the growth in experiment [1] is 109%; in experiment [2], 90%; in experiment [3], 91.7%; in experiment [4] it was 125%; in [5], 90.4%; in experiment [6] it was 97.9%. The values for the growth in experiment [7], in experiment [8] and in experiment [9] were 101%, 105% and 96.8%, respectively.
`N#Cc1nnn(-c2ccc(S(N)(=O)=O)cc2)c1NC(=O)CCl`: the growth in experiment [1] was 107%; in experiment [2], 102%; in [3], 102%; in experiment [4], 109%; in experiment [5] it was 97.6%; in experiment [6], 98.2%. Also, the growth in experiment [7] was 98.8%; in experiment [8], 89%; in experiment [9] it was 95.4%.
In the case of `CN1CCN=C1c1ccc(NC(=O)c2ccc(C(=O)Nc3ccc(C4=NCCN4C)cc3)cc2)cc1`, the growth is 119% in [1]; 80.6% in experiment [2]; 103% in [3]; 111% in experiment [5]; 92.9% in [6]; 94.1% in [7]. Also, the growth in experiment [9] was 95.9%.
For the molecule `O=C(CN1CCCCC1)Nc1ccc2oc(=O)ccc2c1`, the growth in experiment [1] was 113%; in [2], 106%; in [3], 105%; in experiment [4], 113%; in [5] it was 97.5%; in [6], 106%. Besides, the growth in experiment [7] is 129%; in [8], 96.3%; in [9], 106%.
On to `COc1cc2nnc3c4cccnc4[nH]c3c2cc1OC`, for which the growth in [1] was 37.6%; in experiment [2] it was -3.59% (active); in experiment [3], 45.9%; in experiment [5], 19.4%; in experiment [6] it was 67.4%; in [7], 54.9%. In addition, the results for the growth in [8] and in experiment [9] were -33.4% (active) and 81.2%, respectively.
In the case of `C=C1C(=O)O[C@H]2[C@H]1CC/C(COC(=O)NCc1ccc(OC)c(OC)c1)=C\CC[C@@]1(C)O[C@@H]21`, the growth in experiment [1] is 28.6%; in [2], 61.5%; in experiment [3], 55%; in experiment [4], 20.7%; in [5] it was 79.8%; in experiment [6], 88.2%. For the same molecule, the growth in experiment [7] was 42.9%; in experiment [8], 64.2%; in [9], 61.5%.
Regarding `CSc1ccc(-c2ccccc(=O)c2O)cc1`, the growth in [1] is 21%; in [2] it was 15.6%; in experiment [3], 36.8%; in experiment [4] it was 39.3%; in experiment [5], 11.5%; in experiment [6], 19.4%. The growth in experiment [7] was 4.03% (active); in experiment [8], -4.11% (active); in experiment [9], -6.35% (active).
For the molecule `CN(C)C(=S)N=Nc1c(O)[nH]c2ccccc12`, the growth in experiment [1] is 31.6%; in experiment [2] it was 30.8%; in experiment [3], 49.1%; in experiment [5] it was 14.6%; in [6], 17.5%; in experiment [7] it was 9.37% (active). Besides, the growth in experiment [9] is -6.4% (active).
In the case of `COc1ccccc1Nc1nc(-c2cc3cccc(C(F)(F)F)c3oc2=O)cs1`, the growth in experiment [1] is 7% (active); in experiment [2], 78.2%; in experiment [3] it was 19.1%; in experiment [4], 26.7%; in experiment [5], 26.2%; in [6] it was 3.82% (active). The growth in experiment [7] is -32.9% (active); in experiment [8], 57.1%; in experiment [9] it was 13.5%.
As to `CSc1ccc(SC2c3ccc(C)cc3Oc3nc(N)c(C#N)c(N)c32)cc1` (centres undefined), the growth was -88.7% (active) in experiment [1]; -94% (active) in experiment [2]; -90.5% (active) in experiment [3]; -70.2% (active) in experiment [4]; -26.1% (active) in [5]; 15.3% in experiment [6]. In addition, the results for the growth in [7], in experiment [8] and in [9] were -86.7% (active), -76.3% (active) and -81.6% (active), respectively.
`CCNc1ncnc2c1cnn2C1CCCO1` (centres undefined): the growth in experiment [1] was 120%; in experiment [2] it was 110%; in [3], 110%; in experiment [4], 105%; in experiment [5] it was 96.9%; in experiment [6], 101%. Besides, the growth in experiment [7] is 105%; in experiment [8], 99.6%; in experiment [9], 104%.
On to `O=[N+]([O-])c1ccccc1/C=N\NC(=S)N/N=C/c1ccccc1[N+](=O)[O-]`, for which the growth is 62.1% in experiment [1]; 19% in experiment [2]; 83% in [3]; 76.3% in experiment [4]; 41% in experiment [5]; 29.8% in experiment [6]. The figures for the growth in experiment [7], in [8] and in experiment [9] were 56.3%, 83.2% and 37.6%, respectively.
In the case of `NC(CSC(c1ccccc1)(c1ccccc1)c1ccc(Cl)cc1)C(=O)O` (centres undefined), the growth was -49.7% (active) in experiment [1]; 22.6% in experiment [2]; -32.8% (active) in experiment [3]; 16.2% in experiment [5]; 13.8% in experiment [6]; -12.3% (active) in [7]. In experiment [9], the growth is -24.2% (active).
